{"source": "PubChem BioAssay AID686979", "about": "(National Center for Advancing Translational Sciences (NCATS), 2013)", "note": "Hit rate of the full screen: of about 420,000 compounds, about 50,000 (12%) were called active. Where a call stands in place of a potency, no number is given. Another 26% or so got no clear call; they are omitted. Calls follow the shape of the dose curve; as a rule, active = well fitted inhibition curve with a large enough effect; inconclusive = small, poorly fitted or top-dose-only effect; inactive = flat fitted curve, though single readings scatter. Only a selection was taken, and actives are over-represented in it overall. Potency is read from the fitted curve at half-maximal effect."}
{"assay": "qHTS for Inhibitors of human tyrosyl-DNA phosphodiesterase 1 (TDP1): qHTS in cells in presence of CPT; also: nearly all actives have a fitted effect of over 55% in size", "settings": "chicken DT40 Tdp1-/-;hTDP1 cells + 20 nM CPT, ATP luminescence, 48 h; series mostly up to 46.2 µM", "method_in_brief": "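Chicken DT40 Tdp1-/- cells complemented with human TDP1, 400 cells/well, exposed to compounds plus 20 nM camptothecin for at least 48 h at 37 C; viability read as ATP content by CellTiter-Glo luminescence.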"}
{"smiles": "COc1cccc(-c2cc(NC(C)=O)c3ncc(-c4cccc(C(C)=O)c4)n3c2)c1", "Potency": "23.1 µM (active)"}
{"smiles": "Cc1cccc(NS(=O)(=O)c2ccc(C)c(C(=O)NCc3cccnc3)c2)c1", "Potency": "inactive"}
{"smiles": "CCN(CC(=O)NCc1ccc(Cl)cc1)C(=O)c1c(C)noc1C", "Potency": "inactive"}
{"smiles": "Cc1nnc(SC(C(=O)c2ccccc2)c2ccccc2)[nH]c1=O", "note": "(centres undefined)", "Potency": "inactive"}
{"smiles": "O=C(CCN1C(=O)[C@H]2CC=CC[C@H]2C1=O)NCc1nc(-c2ccccc2)no1", "Potency": "inactive"}
{"smiles": "Oc1ccc(/C=N/NC2=NCCCCC2)c(O)c1", "Potency": "inactive"}
{"smiles": "Cc1ccc(S(=O)(=O)N(CC(O)CN2C(=O)NC(C)(C)C2=O)c2cccc([N+](=O)[O-])c2)cc1", "note": "(centres undefined)", "Potency": "inactive"}
{"smiles": "COc1cc(-c2cccnc2)cc2c1OCCN(C(=O)Cc1csc(C)n1)C2", "Potency": "inactive"}
{"smiles": "CCOc1ccc(N(CC(=O)Nc2ccccc2F)S(=O)(=O)c2c(C)[nH]c(=O)[nH]c2=O)cc1", "Potency": "inactive"}
{"smiles": "C[C@@H]1CN([C@H](C)CO)C(=O)CCCn2cc(nn2)CO[C@H]1CN(C)S(=O)(=O)c1ccc(Oc2ccccc2)nc1", "Potency": "inactive"}
{"smiles": "COc1ccc(C2=NN(C(C)=O)C(c3ccccc3)C2)cc1", "note": "(centres undefined)", "Potency": "inactive"}
{"smiles": "Cc1ccccc1OCC(=O)NCC(=O)OCC(=O)c1ccc2ccccc2c1", "Potency": "inactive"}
{"smiles": "CCC(=O)Nc1nnc(S(=O)(=O)N2CCCc3ccccc32)s1", "Potency": "inactive"}
{"smiles": "O=C(NN=Cc1ccccc1)c1ccccc1", "Potency": "inactive"}
{"smiles": "CCc1cc(-c2nnn(CCC3COCCO3)c2CC)ccc1-c1cn(Cc2ccc3ccccc3c2)nn1", "note": "(centres undefined)", "Potency": "5.8 µM (active)"}
{"smiles": "CCOc1ccc2[nH]c3nc(SCC(=O)NC4CCCC4)nnc3c2c1", "Potency": "5.17 µM (active)"}
{"smiles": "O=[N+]([O-])c1ccc(N=NNc2ccc([N+](=O)[O-])cc2)cc1", "Potency": "inactive"}
{"smiles": "COc1cc(-c2nnc(NC(=O)CS(=O)(=O)c3ccc(Cl)cc3)o2)cc(OC)c1OC", "Potency": "inactive"}
{"smiles": "CC1(C)O[C@H]2CC(=O)OCC23[C@H]2CC[C@@]4(C)[C@H](c5ccoc5)OC(=O)[C@H]5O[C@]54[C@]2(C)C(=O)C[C@@H]13", "note": "(some centres undefined)", "Potency": "inactive"}
{"smiles": "COc1cccc(CNC(=O)[C@@H]2CCCN2C(=O)[C@@H]2CCCN2C(=O)c2ccccc2)c1", "Potency": "inactive"}
{"smiles": "CC(C)(C)NC(=O)C(=O)NCc1ccncc1", "Potency": "inactive"}
{"smiles": "Cc1cc([N+](=O)[O-])nn1Cc1ccc(F)cc1", "Potency": "inactive"}
{"smiles": "CCOC(=O)C1CCCN(C(=O)c2ccc(C)c(F)c2)CC1", "note": "(centres undefined)", "Potency": "inactive"}
{"smiles": "O=C(CSc1nc2nccnc2c(=O)n1CCc1c[nH]c2ccccc12)Nc1ccccc1F", "Potency": "10.3 µM (active)"}
{"smiles": "O=C(CCNC(=O)C1CCN(S(=O)(=O)c2ccccc2)CC1)NC1CC1", "Potency": "inactive"}
{"smiles": "CCCCS(=O)(=O)c1oc(-c2cccs2)nc1S(=O)(=O)c1ccccc1", "Potency": "0.82 µM (active)"}
{"smiles": "CCN(CC(=O)NCc1cccs1)C(=O)c1ccc(OC)c(S(=O)(=O)N2CCOCC2)c1", "Potency": "inactive"}
{"smiles": "CCOC(=O)c1[nH]c2c(c1-c1ccccc1)C(=O)CC(c1ccc(Cl)cc1)C2", "note": "(centres undefined)", "Potency": "inactive"}
{"smiles": "O=C(Nc1ccccc1-c1nnn(CC(=O)N2CCN(c3ccccc3)CC2)n1)c1cccs1", "Potency": "14.6 µM (active)"}
{"smiles": "C=CCOc1ccccc1CNn1c(C)n[nH]c1=S", "Potency": "inactive"}
{"smiles": "Cc1cn(C2OC[C@@H](O)[C@@H]2CO)c(=O)[nH]c1=O", "note": "(some centres undefined)", "Potency": "inactive"}
{"smiles": "CC1=C(C(=O)N2CCOCC2)CC(CC(=O)NCCCN(C)C)C(=O)N1Cc1ccc(C(C)(C)C)cc1", "note": "(centres undefined)", "Potency": "inactive"}
{"smiles": "Cc1cccc[n+]1CC(=O)c1ccccc1", "Potency": "inactive"}
{"smiles": "O=S(=O)(c1ccc2nc(NCc3ccccc3Cl)ccc2c1)N1CCCCC1", "Potency": "10.3 µM (active)"}
{"smiles": "CC(=O)Nc1ccc(NC(=O)C(C)n2c3ccccc3c3nc(=O)cc(C)n32)cc1", "note": "(centres undefined)", "Potency": "inactive"}
{"smiles": "COc1cc2cc(C(=O)N/N=C/c3cccc(OC)c3OC)[nH]c2cc1OC", "Potency": "inactive"}
{"smiles": "Cc1ccc(NC(=O)NC(=O)CSc2nnc(-c3ccc(OC(F)F)cc3)n2N)c(C)c1", "Potency": "inactive"}
{"smiles": "O=C1COc2ccc(C(=O)COC(=O)CCOc3ccccc3)cc2N1", "Potency": "inactive"}
{"smiles": "Cc1cs/c(=N\\N=C\\c2ccc(O)cc2)n1Cc1ccco1", "Potency": "inactive"}
{"smiles": "Cc1cccc(CSc2nc3ccncc3n2Cc2ccc(C(=O)O)cc2)c1", "Potency": "inactive"}
{"smiles": "Cc1nc2cccnc2nc1C", "Potency": "inactive"}
{"smiles": "COc1ccc(-c2cc(C(=O)NC(C(=O)O)C(C)C)c(C)o2)cc1OC", "note": "(centres undefined)", "Potency": "inactive"}
{"smiles": "CCOC(=O)c1cc2c(=O)n3ccccc3nc2n(CC2CCCO2)c1=NC(=O)c1ccc(C(C)(C)C)cc1", "note": "(centres undefined)", "Potency": "inactive"}
{"smiles": "COCCNc1ncnc2ccc(-c3ccccc3CN(C)C)cc12", "Potency": "inactive"}
{"smiles": "c1cncc(CNc2ccnc(-c3ccc4c(c3)OCO4)n2)c1", "Potency": "8.2 µM (active)"}
{"smiles": "NC(=O)Cn1cc(/C=N\\NS(=O)(=O)c2ccccc2)c2ccccc21", "Potency": "inactive"}
{"smiles": "CCCc1cc(=O)[nH]c(SCC(=O)c2c(N)n(CC(C)C)c(=O)n(C)c2=O)n1", "Potency": "7.31 µM (active)"}
{"smiles": "COc1ccc(S(=O)(=O)N2CCN(c3ccc(F)cc3)CC2)cc1-c1noc(C)n1", "Potency": "inactive"}
{"smiles": "CCC(=O)Nc1ccc2c(c1)nc(CCN1CCN(c3ccccn3)CC1)n2C", "Potency": "inactive"}
{"smiles": "CC(=O)c1c(C)[nH]c(C(=O)Nc2cc(S(=O)(=O)N(C)C)ccc2C)c1C", "Potency": "inactive"}
{"smiles": "COc1ccc(-n2nc(C(=O)NCC(=O)N3CCCCCC3)c3ccccc3c2=O)cc1Cl", "Potency": "18.4 µM (active)"}
{"smiles": "COc1ccc2oc(C)c(NC(C)=O)c2c1", "Potency": "inactive"}
{"smiles": "CC(C)OC(=O)CN1C(=O)C(=O)c2ccccc21", "Potency": "13 µM (active)"}
{"smiles": "O=[N+]([O-])c1ccc2[nH]c3c(c2c1)CCCC3O", "note": "(centres undefined)", "Potency": "inactive"}
{"smiles": "CCOc1ccc(CCNC(=O)COC(=O)c2ccc(F)c(S(=O)(=O)N3CCOCC3)c2)cc1OCC", "Potency": "inactive"}
{"smiles": "CC(C)(C)c1ccc(C(=O)NCCn2c(N)c(C#N)c3nc4ccccc4nc32)cc1", "Potency": "23.1 µM (active)"}
{"smiles": "CC(=O)O[C@H]1CC[C@@]2(C)C(=CC[C@@H]3[C@@H]2CC[C@]2(C)C(c4cccnc4)=CC[C@@H]32)C1", "Potency": "inactive"}
{"smiles": "O=C(c1ccc(CN2CCOCC2)cc1)N1CCN(c2ccccc2F)CC1", "Potency": "inactive"}
{"smiles": "CCOc1ccc(CCNC(=O)CN(c2ccc(C)cc2)S(=O)(=O)N(C)C)cc1OCC", "Potency": "inactive"}
{"smiles": "COc1ccc(C)cc1N(CC(=O)N1CCCC1)S(=O)(=O)c1ccccc1", "Potency": "inactive"}
{"smiles": "CCCNC(=O)C1(C)CCN(C(=O)c2ccc(F)cc2Cl)C1", "note": "(centres undefined)", "Potency": "inactive"}
{"smiles": "COC(=O)[C@@H]1CC(O)CN1C(=O)C12CC3CC(CC(C3)C1)C2", "note": "(some centres undefined)", "Potency": "inactive"}
{"smiles": "CCCOc1ccc(Cc2c(O)nc(N)[nH]c2=O)cc1C", "Potency": "inactive"}
{"smiles": "COc1cc(OC)c(S(=O)(=O)Nc2ccccc2C(=O)O)cc1S(=O)(=O)Nc1ccccc1C(=O)O", "Potency": "inactive"}
